# Test results from PubChem BioAssay AID504332 (National Center for Advancing Translational Sciences (NCATS), 2011).
# Screen size: about 350,000 compounds; about 31,000 (8.9%) were called active. Roughly 15% stayed inconclusive and do not appear here. This excerpt belongs to a sample that is enriched for actives. A number with no mark means an inactive call. Calls come from the whole dose curve; as a rule, active = well fitted inhibition curve with a large enough effect; inconclusive = small, poorly fitted or top-dose-only effect; inactive = no such curve, though single readings can be large or run the other way.
# Biological target: Histone-lysine N-methyltransferase EHMT2 (Homo sapiens) (UniProt Q96KQ7)
# Sequence (Q96KQ7 913-1193 limits assumed): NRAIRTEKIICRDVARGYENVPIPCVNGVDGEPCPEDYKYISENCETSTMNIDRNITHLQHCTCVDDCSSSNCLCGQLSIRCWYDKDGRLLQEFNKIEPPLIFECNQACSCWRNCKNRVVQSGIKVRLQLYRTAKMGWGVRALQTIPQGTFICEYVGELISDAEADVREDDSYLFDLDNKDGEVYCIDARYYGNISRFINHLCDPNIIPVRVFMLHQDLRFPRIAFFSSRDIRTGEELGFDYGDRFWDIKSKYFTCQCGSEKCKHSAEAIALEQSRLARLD
# Experiment: qHTS Assay for Inhibitors of Histone Lysine Methyltransferase G9a; note: nearly all actives have a fitted effect of over 75% in size
# Conditions: G9a H3K9 monomethylation, AlphaScreen, 2 h; series mostly up to 59 µM; activity, negative = inhibition: at the top concentration
# Outline: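 Quantitative HTS format: methyltransferase activity on a biotin-tagged H3K9 peptide is measured by AlphaScreen, using a rabbit anti-monomethyl-H3K9 antibody with streptavidin donor and anti-IgG acceptor beads. Final levels are 20 nM enzyme, 500 nM peptide, 20 uM SAM; 2 h RT.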
# % is set by controls: 0 for no effect and ±100 for the full control effect; potency is the fitted concentration of half-maximal effect.
SMILES,"activity, negative = inhibition",Potency
COc1ccc(C(=O)N2CCN(c3ncccn3)CC2)cc1S(=O)(=O)N1CCOCC1,10.4% [at 12.7 µM],
Cc1ccc(C(=O)NCCc2nnc(SCC(=O)Nc3cccc(C(=O)O)c3)n2C)cc1,10.2% [at 0.501 µM],
O=C(Nc1nnc(SCc2c(Cl)cccc2Cl)s1)C1CCCO1 (centres undefined),47.8% [at 12.7 µM],
CCN(CC)C(=O)C(=O)c1cn(CC(=O)NCc2ccc3c(c2)OCO3)c2ccccc12,27.8% [at 12.7 µM],
Cc1cc2n(n1)C(c1cc(C(C)(C)C)c(O)cc1O)Nc1ccccc1-2 (centres undefined),-4.03%,
Cc1ccc(CS(=O)(=O)CCC(=O)NCc2ccc(F)cc2)cc1,0.73% [at 102 µM],
Cc1nc2sc3c(c2c(=O)n1NC(=O)CCl)CCCC3,-21.8% [at 102 µM],
COc1ccc2c(c1)C=C(C(=O)NCc1cc(Br)ccc1OC)CO2,-5.53%,
Cc1cc2[nH]ncc2cc1NC(=S)NC(=O)c1ccccc1,12.2%,
CCCCCC(=O)NC(=S)NNC(=O)c1ccc([N+](=O)[O-])cc1,,8.91 µM (active)
O=C(COc1ccccc1)Nc1cc2c3c(c1)CC(=O)N3CCC2,3.1% [at 102 µM],
CCOC(=O)c1nnn(CC(=O)NC(=O)Nc2ccccc2F)c1C(=O)OCC,-35.9%,
O=C(Nc1ccc(S(=O)(=O)N2CCCCC2)cc1)c1cnccn1,0.273% [at 102 µM],
Cc1cc(CN(C)C(=O)c2cc(COc3ccc(C)c(C)c3)on2)n[nH]1,25.5% [at 102 µM],
COc1cc(/C=N/Nc2nn3cnnc3c3ccccc23)cc(OC)c1OC,-5.49%,
CC(C)[C@@H]1COC(c2cccc(C3=N[C@H](C(C)C)CO3)c2)=N1,55% [at 102 µM],
Cc1ccc(/C=C(\C#N)C(=O)Nc2cc(C)ccc2C)cc1,1.04%,
O=C(CCc1ccccc1)NNc1ccc(F)cc1,,31.6 µM (active)
CO/N=C/c1ccc(N2CCN(C(=O)c3cccc(Cl)c3)CC2)c([N+](=O)[O-])c1,,14.1 µM (active)
Cc1cc(NS(=O)(=O)c2ccc(NC(=O)c3cccnc3)cc2)nc(C)n1,2.52% [at 102 µM],
OCC[C@H]1C[C@@H](O)[C@H](O)[C@]2(OCCCc3ccccc32)O1,-3% [at 12.7 µM],
CCC(C)NC(=O)c1ccc(NC(=O)CC2SC(N3CCCCC3)=NC2=O)cc1 (centres undefined),-0.745% [at 12.7 µM],
Cc1ccc2c(c1)c1c(c(=O)n(-c3ccccc3)c(=O)n1CC(=O)c1ccc(Cl)cc1)n2C,-28.8%,
CCOC(=O)N1CCN(C(=O)Cc2ccc(-n3c(=S)[nH]c4ccccc4c3=O)cc2)CC1,,44.7 µM (active)
COc1cc2nc(Cl)nc(NCCO)c2cc1OC,-40.9% [at 102 µM],

SMILES,"activity, negative = inhibition",Potency
O=C(O)CCn1c(Cc2ccccc2)nc2ccccc21,13.2% [at 102 µM],
CNC(=S)NNC(=O)c1ccc(N(C)C)cc1,-38.7% [at 102 µM],
O=C(CN1CCSCC1)N/N=C/c1ccc(F)cc1F,,15.8 µM (active)
COc1ccc(CCNC(=S)N2CCN(S(=O)(=O)c3ccc(F)cc3)CC2)cc1,-16.1% [at 0.501 µM],
CCN(CC)c1ccc(C2C(C(N)=O)=C(C)Nc3nc(SCc4ccccc4)nn32)cc1 (centres undefined),-1.21%,
O=C1/C(=C\Nc2ccccc2)CCN1c1ncccn1,,50.1 µM (active)
O=C(/C=C/c1c(F)cccc1Cl)Nc1nn[nH]n1,,39.8 µM (active)
CCOc1ccc(OCC)c(NC(=O)c2cc(C)nc3c2c(C)nn3-c2cccc(Cl)c2C)c1,-2.87%,
COc1ccccc1N1CCN(CCN2C(=O)c3ccccc3C(C)(C)C2=O)CC1,4.6%,
COc1ccccc1CNS(=O)(=O)c1cc(Br)cc2c1N(C(C)=O)C(C)C2 (centres undefined),2.53%,
CCOC(=O)C1CCCN(S(=O)(=O)c2ccc3c(c2)C(C)(C)C(=O)N3C)C1 (centres undefined),-2.18% [at 102 µM],
O=C(NCCCO)c1nn(-c2ccc(Cl)cc2)nc1CO,5.62%,
COc1ccc(C)cc1NC(=O)CSc1ccc(Cl)cc1,68%,
COc1ccccc1Nc1nc(N)nc(N)c1S(=O)(=O)c1ccccc1,27.8%,
CCC(=O)N1CCc2cc(Br)cc(S(=O)(=O)CCC(=O)NCc3ccccc3OC)c21,-8.43%,
CCN(CC)c1ccc(NC(=O)CN2CCN(CC(=O)Nc3ccc(Cl)cc3)CC2)cc1,,7.08 µM (active)
c1ccc(CSc2nnc(-c3ccco3)c(-c3ccco3)n2)cc1,,6.31 µM (active)
CCOC(=O)c1[nH]c(C)c(CCC(=O)N2CCN(c3ccccc3)CC2)c1C,-27.2%,
CC(C)(C)C1C/C(=C/c2ccco2)C(=O)/C(=C/c2ccco2)C1 (centres undefined),,39.8 µM (active)
O=C(CSc1nnc(-c2cccnc2)n1CCc1ccccc1)NCc1ccccc1,16.6%,
Cc1ccc(SCC(=O)Nc2ccc3oc(-c4ccccc4C)nc3c2)cc1,9.03%,
COC(=O)c1ccc(CN2CCCC(C(=O)Nc3cccc(-n4cnnn4)c3)C2)cc1 (centres undefined),6.29% [at 102 µM],
CN1C(=O)c2cccc3c(N)ccc(c23)C1=O,-11.1% [at 2.33 µM],
Cn1c(SCC(=O)c2ccc(F)cc2)nnc1-c1ccccn1,-4.42% [at 102 µM],
